This is an account of results in PubChem BioAssay (NCATS).

Assay [1] can be described thus: Quantitative High-Throughput drug screen in 47 multiple myeloma cell lines against the NCATS MIPE library collection: JJN3_DSMZ cell viability assay (AID 1918966; further: nearly all actives have a fitted effect of over 50% in size; further: potency means the concentration at half of the fitted maximal effect). The essentials:
(§1)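 We plated 500 myeloma cells per well, pinned in MIPE 4.0 compounds, and incubated for 48 hours at 37C. ATP was then quantified with CellTiter-Glo, with DMSO and media-only wells defining 100% and 0%.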

A short description of assay [2]: Quantitative High-Throughput drug screen in 47 multiple myeloma cell lines against the NCATS MIPE library collection: H1112_PLB cell viability assay (AID 1918967; further: nearly all actives have a fitted effect of over 30% in size; further: potency means the concentration at half of the fitted maximal effect). Put shortly: as §1
Assay [3] in a line: Quantitative High-Throughput drug screen in 47 multiple myeloma cell lines against the NCATS MIPE library collection: KMS27_JCRB cell viability assay (AID 1918970). Further: nearly all actives have a fitted effect of over 30% in size. Further: potency means the concentration at half of the fitted maximal effect. Put shortly: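 KMS27_JCRB myeloma cells, 500 per well, exposed 48 h at 37 C, 5% CO2 to MIPE 4.0 compounds. Viability from ATP by CellTiter-Glo luminescence, normalized to DMSO (100%) and medium-only (0%) wells.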

Assay [4] is described as follows: Quantitative High-Throughput drug screen in 47 multiple myeloma cell lines against the NCATS MIPE library collection: KMS12BM_JCRB cell viability assay (AID 1918971). Further: nearly all actives have a fitted effect of over 35% in size. Further: potency means the concentration at half of the fitted maximal effect. The essentials: (§2)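 qHTS of the MIPE 4.0 collection: 500 myeloma cells/well, 48 h drug exposure at 37C in 5% CO2, then CellTiter-Glo for 5 min at room temperature before luminescence reading.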
Assay [5] can be described thus: Quantitative High-Throughput drug screen in 47 multiple myeloma cell lines against the NCATS MIPE library collection: KMS12PE_JCRB cell viability assay (AID 1918972). Further: nearly all actives have a fitted effect of over 30% in size. Further: potency means the concentration at half of the fitted maximal effect. Put shortly: (§3)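 Inhibition of cell viability is measured here. Each line was plated at 500 cells per well, treated with MIPE 4.0 drugs, kept 48 hours at 37C, then assayed for ATP content by CellTiter-Glo luminescence.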

The nature of assay [6]: Quantitative High-Throughput drug screen in 47 multiple myeloma cell lines against the NCATS MIPE library collection: MOLP8_DSMZ cell viability assay (AID 1918977). Further: nearly all actives have a fitted effect of over 45% in size. Further: potency means the concentration at half of the fitted maximal effect. The essentials: (§4)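 ATP-based luminescence (CellTiter-Glo, 5 min RT incubation) quantified surviving cells following two days' treatment with MIPE 4.0 agents at 37 °C, 5% CO2.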
Assay [7] is described as follows: Quantitative High-Throughput drug screen in 47 multiple myeloma cell lines against the NCATS MIPE library collection: OCIMY1_PLB cell viability assay (AID 1918979). Further: nearly all actives have a fitted effect of over 35% in size. Further: potency means the concentration at half of the fitted maximal effect. The essentials:
as §4

Assay [8] can be described thus: Quantitative High-Throughput drug screen in 47 multiple myeloma cell lines against the NCATS MIPE library collection: MM1R_ATCC cell viability assay (AID 1918981). Further: nearly all actives have a fitted effect of over 35% in size. Further: potency means the concentration at half of the fitted maximal effect. The essentials: as §4
The nature of assay [9]: Quantitative High-Throughput drug screen in 47 multiple myeloma cell lines against the NCATS MIPE library collection: LP1_DSMZ cell viability assay (AID 1918982). Further: nearly all actives have a fitted effect of over 35% in size. Further: potency means the concentration at half of the fitted maximal effect. Put shortly:
as §4

Assay [10] is described as follows: Quantitative High-Throughput drug screen in 47 multiple myeloma cell lines against the NCATS MIPE library collection: KMS34_JCRB cell viability assay (AID 1918985). Further: nearly all actives have a fitted effect of over 40% in size. Further: potency means the concentration at half of the fitted maximal effect. The essentials: as §4
The nature of assay [11]: Quantitative High-Throughput drug screen in 47 multiple myeloma cell lines against the NCATS MIPE library collection: Karpas25_ECACC cell viability assay (AID 1918968; further: nearly all actives have a fitted effect of over 35% in size; further: potency means the concentration at half of the fitted maximal effect). The essentials:
as §1

Assay [12] in a line: Quantitative High-Throughput drug screen in 47 multiple myeloma cell lines against the NCATS MIPE library collection: KMS21BM_JCRB cell viability assay (AID 1918974). As to conditions: ATP luminescence, 48 h; viability: at 45.8 µM (top of the series) unless noted. The essentials:
as §1

The nature of assay [13]: Quantitative High-Throughput drug screen in 47 multiple myeloma cell lines against the NCATS MIPE library collection: KMS26_JCRB cell viability assay (AID 1918975). Further: nearly all actives have a fitted effect of over 45% in size. Further: potency means the concentration at half of the fitted maximal effect. The essentials:
as §2

Assay [14] is described as follows: Quantitative High-Throughput drug screen in 47 multiple myeloma cell lines against the NCATS MIPE library collection: NCIH929_DSMZ cell viability assay (AID 1918978). Further: nearly all actives have a fitted effect of over 35% in size. Further: potency means the concentration at half of the fitted maximal effect. The essentials:
as §4

Assay [15] is described as follows: Quantitative High-Throughput drug screen in 47 multiple myeloma cell lines against the NCATS MIPE library collection: MM1S_ATCC cell viability assay (AID 1918980). Further: nearly all actives have a fitted effect of over 45% in size. Further: potency means the concentration at half of the fitted maximal effect. The essentials:
as §4

A short description of assay [16]: Quantitative High-Throughput drug screen in 47 multiple myeloma cell lines against the NCATS MIPE library collection: KMS28PE_JCRB cell viability assay (AID 1918983). Further: nearly all actives have a fitted effect of over 35% in size. Further: potency means the concentration at half of the fitted maximal effect. Put shortly: as §4
A short description of assay [17]: Quantitative High-Throughput drug screen in 47 multiple myeloma cell lines against the NCATS MIPE library collection: MMM1_PLB cell viability assay (AID 1918976). Further: nearly all actives have a fitted effect of over 35% in size. Further: potency means the concentration at half of the fitted maximal effect. The essentials: as §4
Assay [18] in a line: Quantitative High-Throughput drug screen in 47 multiple myeloma cell lines against the NCATS MIPE library collection: KMS20_JCRB cell viability assay (AID 1918973). Further: nearly all actives have a fitted effect of over 45% in size. Further: potency means the concentration at half of the fitted maximal effect. Put shortly:
as §1

A short description of assay [19]: Quantitative High-Throughput drug screen in 47 multiple myeloma cell lines against the NCATS MIPE library collection: L363_DSMZ cell viability assay (AID 1918984). Further: nearly all actives have a fitted effect of over 40% in size. Further: potency means the concentration at half of the fitted maximal effect. The essentials:
as §4

The nature of assay [20]: Quantitative High-Throughput drug screen in 47 multiple myeloma cell lines against the NCATS MIPE library collection: INA6_PLB cell viability assay (AID 1918965; further: nearly all actives have a fitted effect of over 55% in size; further: potency means the concentration at half of the fitted maximal effect). Put shortly: as §3

Structures are written as SMILES. Inconclusive results are not listed. Activity calls are given as the source filed them. The call rests on the fitted dose curve; in most records, active means well fitted curve in the direction sought with a large enough effect; inconclusive means small, poorly fitted or top-dose-only effect, or another doubt; inactive means no such curve, though single readings can be large; an effect the other way counts as inactive or inconclusive.

Take `Cc1c(OCC(F)(F)F)ccnc1CS(=O)c1nc2ccccc2[nH]1` (stereo not given): the Potency was 2.64 µM (active) in assay [1], 20.9 µM (active) in assay [2], 18.7 µM (active) in assay [5] and 0.833 µM (active) in assay [8]. The Potency result in [3], in assay [4], in assay [6], in assay [7], in assay [9] and in [10] was “inactive” each time.

Take `Nc1ccc(S(N)(=O)=O)cc1`: the Potency entry in assay [1], in assay [2], in [11], in assay [3], in assay [4] and in assay [5] was “inactive” throughout. For the same molecule, the Potency result in assay [12], in assay [13], in assay [6], in [14], in [7] and in assay [15] was “inactive” throughout. Further, the Potency entry in assay [8], in [9] and in assay [16] was “inactive” each time.

For `CC(C)[C@H](N)C(=O)OCCOCn1cnc2c(=O)[nH]c(N)nc21`, the Potency entry in assay [1], in assay [2], in assay [11], in assay [13], in assay [17] and in assay [14] was “inactive” in each case. For the same molecule, the Potency entry in assay [7], in [8] and in assay [9] was “inactive” throughout. In addition, the Potency was 23.5 µM (active) in [5] and 14.8 µM (active) in assay [16].

`Cc1cc(C2CCCCC2)n(O)c(=O)c1`: the Potency in assay [1] is 18.7 µM (active); in assay [2] it was 13.2 µM (active); in assay [11], 3.32 µM (active); in [3] it was 5.26 µM (active); in assay [4], 8.33 µM (active); in [5], 11.8 µM (active). Moreover, the Potency is 10.5 µM (active) in assay [13]; 14.8 µM (active) in assay [17]; 4.18 µM (active) in assay [6]; 7.43 µM (active) in assay [14]; 16.6 µM (active) in assay [7]; 0.935 µM (active) in assay [15]. The Potency in assay [8] is 1.48 µM (active); in [9], 14.8 µM (active); in assay [10], 5.26 µM (active).

Take `Oc1ccc(-c2nc(-c3ccc(F)cc3)c(-c3ccncc3)[nH]2)cc1`: the Potency in assay [1] is 9.35 µM (active); in [2], 8.33 µM (active); in assay [11], 7.43 µM (active); in assay [15], 16.6 µM (active). Moreover, the Potency result in assay [3] is “inactive”.

Take `O=C(NCCO[N+](=O)[O-])c1cccnc1`: the Potency entry in assay [1], in assay [2], in assay [17], in [14], in [7] and in assay [9] was “inactive” in each case. The Potency result in assay [16] and in [10] was “inactive” in each case. Besides, the Potency in [15] was 4.69 µM (active).

With `CCC1=C(C)CN(C(=O)NCCc2ccc(S(=O)(=O)NC(=O)NC3CCC(C)CC3)cc2)C1=O` (stereo not given), the Potency entry in [1], in [2], in assay [11], in [3], in [5] and in assay [18] was “inactive” throughout. For the same molecule, the Potency entry in [12], in assay [13], in assay [14], in assay [7], in [15] and in assay [8] was “inactive” each time. Also, the Potency entry in assay [9], in [16] and in [10] was “inactive” throughout.

Regarding `CC(C)[N+]1(C)[C@@H]2CC[C@H]1CC(OC(=O)C(CO)c1ccccc1)C2` (stereo not given in full), the Potency entry in assay [1], in assay [2], in assay [13], in assay [6], in assay [7] and in [15] was “inactive” each time. Further, the Potency entry in assay [8], in assay [9], in assay [16] and in [10] was “inactive” in each case. In addition, the Potency is 14.8 µM (active) in assay [3], 16.6 µM (active) in assay [5] and 14.8 µM (active) in assay [19].

As for `CCCCCCCCOc1ccccc1C(=O)Nc1ccc(C(=O)OCC[N+](C)(CC)CC)cc1`, the Potency was 18.7 µM (active) in assay [20]; 9.35 µM (active) in assay [11]; 18.7 µM (active) in [4]; 4.69 µM (active) in [5]; 16.6 µM (active) in assay [18]; 16.6 µM (active) in assay [13]. Moreover, the Potency in assay [17] was 16.6 µM (active); in assay [6] it was 20.9 µM (active); in [14], 20.9 µM (active); in assay [10], 23.5 µM (active).

Consider `O=c1c(O)c(-c2cc(O)c(O)c(O)c2)oc2cc(O)cc(O)c12`, for which the Potency in [1] was 20.9 µM (active); in assay [4] it was 23.5 µM (active); in [17] it was 18.7 µM (active); in assay [6], 18.7 µM (active); in assay [8] it was 20.9 µM (active); in assay [16] it was 23.5 µM (active). For the same molecule, the Potency result in assay [2], in assay [3], in assay [5], in assay [18] and in assay [7] was “inactive” throughout.

For `NC(=O)Cc1cccc(C(=O)c2ccccc2)c1N`, the Potency result in [20], in assay [3], in assay [5], in assay [13], in assay [6] and in assay [14] was “inactive” each time. Also, the Potency result in [8], in [9], in assay [16] and in assay [19] was “inactive” throughout.

For the molecule `COc1cc(Nc2c(C#N)cnc3cc(OCCCN4CCN(C)CC4)c(OC)cc23)c(Cl)cc1Cl`, the Potency in assay [1] is 18.7 µM (active); in [2], 9.35 µM (active); in [11], 1.05 µM (active); in [4], 14.8 µM (active); in [18], 1.32 µM (active); in [13] it was 18.7 µM (active). Moreover, the Potency in assay [17] was 20.9 µM (active); in assay [14], 3.72 µM (active); in assay [15], 29.6 µM (active); in [8], 18.7 µM (active); in assay [16] it was 18.7 µM (active); in assay [10], 16.6 µM (active).

For the molecule `CC(C)c1ccc2oc3nc(N)c(C(=O)O)cc3c(=O)c2c1`, the Potency entry in [1], in assay [2], in assay [11], in assay [3], in [5] and in assay [14] was “inactive” each time. Besides, the Potency result in assay [8] and in assay [16] was “inactive” each time.

As to `Cc1c(C(=O)NN2CCCCC2)nn(-c2ccc(Cl)cc2Cl)c1-c1ccc(Cl)cc1`, the Potency in assay [1] was 20.9 µM (active); in [2] it was 23.5 µM (active); in [11], 23.5 µM (active); in assay [4] it was 23.5 µM (active); in assay [5], 14.8 µM (active); in assay [17], 20.9 µM (active). Besides, the Potency result in assay [10] was “inactive”.

For the molecule `O=C(NOCC1CC1)c1ccc(F)c(F)c1Nc1ccc(I)cc1Cl`, the Potency was 20.9 µM (active) in [1]; 11.8 µM (active) in assay [11]; 4.18 µM (active) in assay [3]; 20.9 µM (active) in [4]; 14.8 µM (active) in [5]; 14.8 µM (active) in assay [6]. Also, the Potency in [14] was 20.9 µM (active); in assay [15], 23.5 µM (active); in assay [10], 23.5 µM (active).

On to `S=c1nc[nH]c2nc[nH]c12`, for which the Potency in assay [20] was 1.87 µM (active); in assay [11], 16.6 µM (active); in assay [3], 7.43 µM (active); in [4], 13.2 µM (active); in assay [5], 2.35 µM (active); in assay [13], 5.9 µM (active). Further, the Potency was 2.96 µM (active) in assay [14], 7.43 µM (active) in assay [8] and 10.5 µM (active) in assay [9]. In assay [6], the Potency entry is “inactive”.
